CYP2C9 inhib = blockers of cytochrome P450 2C9 activity – biochemical, luminescence, ADME assay, primary screen. P11712. CYP2C9 Supersomes, luciferin-H conversion. inhibition, % at 5 µM. 96,000 compounds, 20% hits;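 active means blocking of liver enzyme CYP2C9 beyond about 50% at 5 µM, limit read from the data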
CYP2C19 inh = blockers of cytochrome P450 2C19 activity – biochemical, luminescence, ADME assay, primary screen | inhibition, % at 5 µM | 96,000 compounds, 21% hits | AID 778, 2007 | P33261 | CYP2C19 Supersomes, luciferin-H EGE luminescence, 30 min;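 active means CYP2C19 inhibition above a set limit at 5 µM in the primary screen, cut at about 50% in these data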;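 further: plate controls were negative control wells for no effect and 2.5 mM tranylcypromine positive control for full effect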
Cav32 inh = Cav3.2 calcium influx blockers – cell-based, Fluo-4 calcium fluorescence, FDSS, MLSMR library, primary screen | B-score at 10 µM | AID 449739, 2010 | 100,000 compounds, 4% hits | Voltage-dependent T-type calcium channel subunit alpha-1H (Homo sapiens), O95180 | Cav3.2-expressing cells; stronger effect = lower value;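 active means single-dose well whose peak fluorescence ratio is a statistical outlier from its plate by either plate-standardised score or position-corrected B-score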
CYP2C9 act = human CYP2C9 activators, primary screen, biochemical, luminescence | 96,000 compounds, 1.4% hits | activation factor at 5 µM | recombinant CYP2C9, luciferin-H conversion; stronger effect = higher value; factor 1 = untreated enzyme, 0 = blocked | AID 1024, 2008;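 active means activation factor of 2 or more for CYP2C9 at a 5 µM dose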;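 further: 0 = sulfaphenazole-blocked wells and 1 = vehicle-only wells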
CYP2C19 activ = human CYP2C19 activators, primary screen, biochemical, luminescence | Cytochrome P450 2C19 (Homo sapiens), P33261 | recombinant CYP2C19, luciferin-H EGE luminescence; stronger effect = higher value; 0 = fully inhibited enzyme, 1 = untreated enzyme | activation factor at 5 µM | 96,000 tested, under 10 active | AID 1025, 2008;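 active means activation factor of at least 2 at 5 µM in the primary screen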;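 further: 0 = wells with 2.5 mM tranylcypromine and 1 = vehicle-only wells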
* marks the source's active call; other numbers are inactive results; / = no result given. A selection: hits, their analogues and other compounds. The true share with any hit is near 27%.

SMILES	CYP2C9 inhib	CYP2C19 inh	Cav32 inh	CYP2C9 act	CYP2C19 activ
CCCn1nnnc1NCc1ccc(N2CCCC2)cc1	/	/	1.39	/	/
Cn1c(=O)c2c(nc(Sc3ncccn3)n2Cc2ccccc2Cl)n(C)c1=O	21.6	11.3	0.386	0.8	0.9
COc1ccc(-c2noc(C3CCCN(C(=O)c4ccccc4OC)C3)n2)cc1OC (stereo not drawn)	17.4	4.9	0.0168	0.8	1
COc1ccccc1C1=NOC(COC(=O)c2ccc3ccccc3n2)C1 (stereo not drawn)	-120.9	35.0	0.637	2.2*	0.7
COc1ccc(NC2CC(=O)N(C(C)C)C2=O)cc1 (stereo not drawn)	19.2	23.9	1.4	0.8	0.8
N#Cc1nc(COc2ccccc2F)oc1NCCc1ccccc1	88.0*	87.5*	/	0.1	0.1
COc1cc(C(c2nnnn2C(C)(C)C)N2CCN(c3nc4ccccc4s3)CC2)ccc1O (stereo not drawn)	97.0*	60.6*	-2.32	0	0.4
CC1=C(C(=O)Nc2ccccc2C)C(c2ccc(C)o2)N2C(=O)CSC2=N1 (stereo not drawn)	5.6	9.9	-3.8	0.9	0.9
COc1ccccc1Nc1nc(N)nc(CN2CCN(Cc3ccccc3)CC2)n1	9.9	5.3	-0.0376	0.9	0.9
CCO[C@H]1OC(C(=O)Nc2ccccc2)=C[C@@H](c2cn(C(C)=O)c3ccccc23)[C@@H]1CCCO	/	/	0.464	/	/
CC1CCCCN1C(=O)Nc1cccc(Cl)c1 (stereo not drawn)	16.7	70.0*	0.997	0.8	0.3
Cc1cc(C)n(C(=O)c2cccc(S(=O)(=O)N3CCOCC3)c2)n1	33.9	58.9*	/	0.7	0.4
Cc1nn(Cc2ccccc2Cl)c(C)c1NC(=O)c1noc2c1CCCCC2	53.8*	-2.5	-1.72	0.5	1
CN(C)c1nc(N(C)C)nc(N(C#N)CCOc2ccccc2)n1	/	/	-2.96	/	/
CCOC(=O)N1CCC(Nc2c(NCCN3CCN(c4ccccc4F)CC3)c(=O)c2=O)CC1	25.4	4.1	0.387	0.7	1
Cc1ccc(-c2nc(C)sc2CC(=O)NCc2ccco2)cc1	42.1	55.5*	0.83	0.6	0.4
CSCCC(NC(C)=O)C(=O)Oc1ccc2c3c(c(=O)oc2c1)CCCC3 (stereo not drawn)	-180.9	15.0	0.842	2.8*	0.8
Cc1ccc(S(=O)(=O)Cc2ccc(C(=O)N3CCCC3)o2)cc1	19.0	58.5*	0.739	0.8	0.4
Clc1ccc(-c2nc(NCCN3CCOCC3)c3ccccc3n2)cc1	50.4*	20.0	0.446	0.5	0.8
O=C(c1ccc2nc3ccccc3c(=O)n2c1)N1CCN(Cc2ccc3c(c2)OCO3)CC1	52.9*	24.7	2	0.5	0.8
O=c1[nH]c(Nc2ccc(F)cc2)cc2ccccc12	77.6*	86.1*	-0.736	0.2	0.1
O=C(CSCc1ccccc1)Nc1nccs1	43.6	50.2*	0.1	0.6	0.5
Cc1cc(C)n(-c2nc3ccccc3c(=O)n2OCC(=O)Nc2c(C)cccc2C)n1	51.6*	11.1	/	0.5	0.9
COCCOc1cnn(-c2cc(Oc3ccc(C)cc3)ncn2)c(=O)c1Cl	28.5	22.9	0.401	0.7	0.8
CCOC(=O)C1=C(C)N=C2SC(C)C(=O)N2C1c1ccc(OC(C)=O)c(OC)c1 (stereo not drawn)	/	/	-1.97	/	/
SMILES	CYP2C9 inhib	CYP2C19 inh	Cav32 inh	CYP2C9 act	CYP2C19 activ
CCCC(C(=O)NCc1ccco1)N(C(=O)CNS(=O)(=O)c1ccc(Cl)cc1)C1CCCC1 (stereo not drawn)	80.2*	91.7*	-8.38*	0.2	0.1
CC(C)CN(CC(C)C)C(=O)C12CCC(C)(C(=O)O1)C2(C)C (stereo not drawn)	/	/	-0.39	/	/
O=C(CCCSc1nc2ccccc2[nH]1)NCc1ccco1	-102.2	17.4	1.28	2*	0.8
COc1ccc(OC)c(CN2CCCC(CO)C2)c1 (stereo not drawn)	-8.4	-9.8	0.0746	1.1	1.1
CCOC(=O)c1cc2sccc2n1CC(=O)OC(C)C	88.3*	96.6*	-1.73	0.1	0
COCCNC(=O)CN(C(=O)CCC(=O)Nc1ccccn1)c1ccc(F)cc1	2.7	21.8	-0.399	1	0.8
CN1CCc2c(sc3nc(SCC(N)=O)n(-c4ccccc4)c(=O)c23)C1	16.0	69.0*	1.59	0.8	0.3
Cc1ccccc1N1C(=O)C2ON(c3ccccc3)C(c3cccnc3)C2C1=O (stereo not drawn)	51.9*	75.0*	/	0.5	0.3
O=C(NCc1ccc2c(c1)OCO2)C1CC(=O)N(c2ccc(O)cc2)C1 (stereo not drawn)	-113.3	25.1	-0.267	2.1*	0.7
CC1=C(C(=O)OC2CCCCC2)C(c2ccc(C)o2)C2=C(CCCC2=O)N1 (stereo not drawn)	59.5*	41.9	-4.02	0.4	0.6
CCOC(=O)c1cnc2nc(COc3ccccc3)[nH]n2c1=O	25.5	5.7	0.524	0.7	0.9
Cc1ccc(-n2c(C)nc3c(cnn3-c3ccc(F)cc3)c2=O)cc1	19.3	7.9	/	0.8	0.9
CC(=O)C(C(C)=O)c1c(Cl)c(O)c(O)c2c(C(=O)c3ccccc3)coc12	86.3*	8.9	-1	0.1	0.9
CCN(C1CCCCC1)S(=O)(=O)c1ccc(S(=O)(=O)N(CC(=O)Nc2ccccc2)C2CC2)cc1	68.3*	-14.3	-1.17	0.3	1.1
O=S(=O)(c1cnccc1N1CCN(/N=C/c2ccc(Cl)cc2)CC1)N1CCCCC1	59.7*	33.2	-0.122	0.4	0.7
COc1ccc(Cc2nnc(NC(=O)c3c(-c4ccccc4)noc3C)s2)cc1	93.1*	84.0*	-5.23*	0.1	0.2
Cc1ccc(S(=O)(=O)NC(CC(=O)NCc2ccco2)c2ccco2)cc1 (stereo not drawn)	-31.0	48.1	0.852	1.3	0.5
Cc1csc(NC(CO)c2nc3ccccc3n2CCOCCO)n1 (stereo not drawn)	/	/	0.939	/	/
CCOC(=O)N1CCC(NC(=O)CSCc2nc(-c3cccc(OC)c3)oc2C)CC1	66.8*	56.8*	1.88	0.3	0.4
Cc1ccccc1NC(=O)CSc1nnc(Cc2cccn2C)n1-c1ccc(F)cc1	14.2	2.5	-1.43	0.9	1
O=C(CSc1nnc(Cn2nnc(-c3ccccc3)n2)n1-c1ccccc1)Nc1ccccc1	29.0	21.2	-1.35	0.7	0.8
Cc1ccc(S(=O)(=O)N(CC(=O)N2CCCCCC2)c2ccccc2)cc1	31.9	11.8	0.491	0.7	0.9
CCOCC(=O)NCc1ccc2c(c1)OCO2	2.6	22.2	-0.164	1	0.8
COC(=O)c1ccc(CSc2nc3scc(-c4cccs4)c3c(=O)[nH]2)o1	57.2*	24.5	-0.688	0.4	0.8
Cc1cc(-c2cc(-c3ccccc3)on2)nc(NCC2CC2)n1	/	/	2.18	/	/
Cc1nnc2ccc(N3CCN(c4ccccn4)CC3)nn12	-19.2	-21.6	0.781	1.2	1.2
COc1cc(NC(=O)C(C)Oc2ccccc2)cc(OC)c1 (stereo not drawn)	79.2*	85.5*	-0.544	0.2	0.1
Cc1noc(C)c1S(=O)(=O)N1CCC(C(=O)N2CCC(N3CCCCC3)CC2)CC1	3.3	17.9	/	1	0.8
C=CCn1c(N)c(-c2nc3ccccc3n2C)sc1=S	86.4*	44.4	-0.281	0.1	0.6

Bioassay records deposited in PubChem BioAssay by several laboratories.
